Molecules are shown by their SMILES. This is part of a sample that, as a whole, favours compounds with a hit. Of some 83,000 tested, about 20% had one in any assay.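 Each cell line was grown in a 96-well plate and treated with one concentration of compound for 48 hours. Values below 10 were considered active.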 Calls of active or inactive are those of the source.

This experiment relates to HL-60(TB) leukemia. Nature of the experiment: NCI-60 one-dose screen, 48 h (100 = growth as untreated, 0 = no growth, -100 = all killed). Particulars: 10 µM unless noted.
Turning to `CN1CCN(Cc2ccc(NC(=O)c3cncc(C#Cc4c(N)ncc5c(F)cccc45)c3)cc2C(F)(F)F)CC1`, the growth is -60.4% (active). For `O=C(Cc1ccc([N+](=O)[O-])cc1)Oc1ccccc1` the value was 105% (inactive); for `CSC1=Nc2c(c(C)c(-c3ccccc3)n2CCCC(=O)O)C2=NC(=O)C[C@H](C)N12`, 93.2% (inactive). For `CC1(C)CN(CCNc2nccc(-c3c(-c4cccc(O)c4)nc4sccn34)n2)S(=O)(=O)N1` the value was 82.5% (inactive); for `O=S(=O)(NCCNc1nccc(-c2c(-c3cccc(O)c3)nc3occn23)n1)c1ccccc1`, 55.3% (inactive). In the case of `NS(=O)(=O)Oc1cccc(-c2nc3sccn3c2-c2ccccc2)c1` it was 0.181% (active); in that of `COc1ccc2ncccc2c1Cc1c(OC)ccc2ncccc12`, 42.3% (inactive); in that of `O=C(Cc1ccccc1)C(F)(F)F`, 95% (inactive). Consider `CN1/C(=C\C(I)C(I)C2=[N+](C)c3ccccc3C2(C)C)C(C)(C)c2ccccc21` (stereo not given), for which the growth is -20.1% (active). As to `C=NNc1ccccc1`, the growth is 117% (inactive). Regarding `C#C[C@@]1(O)[C@@H](CO)O[C@@H](n2cc(Cl)c3c(N)ncnc32)[C@@H]1O`, the growth was -56.8% (active). For `N#C/C(=C\c1ccc(Br)cc1)n1nnc2cc(Cl)c(Cl)cc21` the value was -0.568% (active); for `CCOC(=O)CO`, 83.5% (inactive); for `O=C(/C=C/c1ccc(C(F)(F)F)cc1)c1ccc(Nc2nc(NCCO)nc(NCCO)n2)cc1`, 88.5% (inactive). For `COc1cc2c(Nc3ccc(-c4ccc(N)cc4)cc3)ncnc2c(OC)c1OC` the value was 11.7% (inactive); for `O=C(NC(=S)N1CC=CCC1)c1ccccc1`, 125% (inactive). In the case of `C=C1C(=O)O[C@H]2[C@H]1CC/C(COC(=O)NCc1ccc(Cn3c(=O)sn(-c4ccccc4)c3=O)cc1)=C\CC[C@@]1(C)O[C@@H]21` it was -25.2% (active); in that of `CCN(CC)c1ccc(/C=C/c2cc(C)c3ccccc3n2)cc1`, 59.1% (inactive).

Take `CC(C)=CC(=O)C1C(=O)c2ccccc2C1=O`: the growth is 120% (inactive). In the case of `Cc1cc2ccccn2c1C(=O)c1ccc(C(=O)c2ccccc2)cc1`, the growth is -14.6% (active). For `O=S1(=O)OC(c2ccc(O)c(Cl)c2)(c2ccc(O)c(Cl)c2)c2ccccc21` the value was 109% (inactive). In the case of `OC(CN1CCCC2CCCCC21)c1cc2ccccc2c2ccccc12` (stereo not given) it was 84.9% (inactive). For `CN(C)c1ccc(C(=NO)c2ccc(N(C)C)cc2)cc1` the value was 25% (inactive); for `[2H]C1([2H])NC([2H])([2H])C([2H])([2H])N(c2ccc(Nc3ncc4cc(C(=O)N(C)C)n(C5CCCC5)c4n3)nc2)C1([2H])[2H]`, 22.7% (inactive).

As for `CO[C@H]1/C=C/O[C@@]2(C)Oc3c(C)c(O)c4c(O)c(c(/C=N/N5C(C)CN(Cc6ccccc6)CC5C)c(O)c4c3C2=O)NC(=O)/C(C)=C\C=C\[C@H](C)[C@H](O)[C@@H](C)[C@@H](O)[C@@H](C)[C@H](OC(C)=O)[C@@H]1C` (stereo not given in full), the growth was 161% (inactive). For `COC(=O)C(C(=O)OC)C(Br)C(Br)C(Br)c1ccccc1` (stereo not given) the value was 20.9% (inactive); for `CCc1cc(Cl)c(OC)c(C(=O)NCC2CCCN2CC)c1O` (stereo not given), 84.6% (inactive); for `O=C1/C(=C\c2c[nH]c3ccccc23)c2ccccc2N1c1c(Cl)cccc1Cl`, -7.81% (active).

For the compound `CC(CN1CCN(C)CC1)CN1c2ccccc2Sc2ccc(C(F)(F)F)cc21` (stereo not given), the growth was 40.4% (inactive). With `Cn1cc(-c2noc(-c3cn(C)c4ncccc34)n2)c2cc(Cl)ccc21`, the growth was 80.2% (inactive). For `O=[N+]([O-])c1ccc(-n2[nH]nnc2=S)cc1` the value was 105% (inactive).

Turning to `COc1ccc(C2=C(Nc3ccc(C(=O)Nc4ccccc4)cc3)C(=O)N(C)C2=O)cc1`, the growth is 69.9% (inactive). Take `CC(=O)OC[C@]12CC[C@H]3[C@@H](C[C@H]4O[C@]45CC=CC(=O)[C@]35C)[C@]1(O)CC[C@@]2(O)[C@@](C)(O)C1CC(C)=C(C)C(=O)O1` (stereo not given in full): the growth is -11.8% (active). In the case of `CN(C)CCC(CCN(C)C)(C(=O)O)c1ccccc1` it was 101% (inactive); in that of `COc1cc2ncnc(Nc3ccc(C(=O)/C=C/c4ccc(C(F)(F)F)cc4F)cc3)c2cc1OC`, 85.9% (inactive). For `Cn1cc(-c2noc(-c3cn(C)c4ncc(Br)cc34)n2)c2cc(Cl)ccc21` the value was 102% (inactive); for `COC(=O)C1(CC(C)=O)NC(=S)NC(=O)C1C#N` (stereo not given), 102% (inactive); for `O=[N+]([O-])c1cc(F)c2cccnc2c1O`, 72.9% (inactive). For `c1ccc(C2Cc3ccccc3C2=NC2CCCCC2)cc1` (stereo not given) the value was 98.2% (inactive); for `COc1ccc(-c2nc3c(c(-c4ccc(Cl)cc4)nn3-c3ccccc3)c(-c3ccc(O)cc3)c2C#N)cc1`, 22.7% (inactive).

Source of the values: PubChem BioAssay (NCI).
